Experimental data: PubChem BioAssay
Active and inactive are the calls of the source.

How the values were obtained:
[1] = tested on: Human papillomavirus type 1a protein E7 (residues 44-93); assay: HPV1a E7 fragment binders on microarrays, primary screen, biochemical, small-molecule microarray, residues 44-93, 635 nm fluorescence (AID 1108); conditions: small-molecule microarray binding, fluorescence 635 nm; higher = more signal;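 also: E7 fragment applied at 1 µg/mL in TBST for 1 h at 4 C; score combines spot fluorescence with its signal to noise ratio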
[2] = modulators of HCV replicon luciferase signal, primary screen, HCV replication inhibitor project, Huh7 cells, luciferase reporter (AID 1109); conditions: 48 h, higher = more signal;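 also: huh7 hepatoma cells harbouring a luciferase neomycin HCV replicon reporter; luciferase luminescence as measure of HCV replicon replication; test concentration not given here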
[3] = target: Left-right determination factor 2 (Homo sapiens) (UniProt O00292); assay: LEFTY2 binders on small-molecule microarrays, primary screen, biochemical, small-molecule microarray, 635 nm fluorescence scan (AID 1110); conditions: LEFTY2 binding, higher = more signal
Chain of Left-right determination factor 2 (Homo sapiens) (O00292 whole entry, looked up): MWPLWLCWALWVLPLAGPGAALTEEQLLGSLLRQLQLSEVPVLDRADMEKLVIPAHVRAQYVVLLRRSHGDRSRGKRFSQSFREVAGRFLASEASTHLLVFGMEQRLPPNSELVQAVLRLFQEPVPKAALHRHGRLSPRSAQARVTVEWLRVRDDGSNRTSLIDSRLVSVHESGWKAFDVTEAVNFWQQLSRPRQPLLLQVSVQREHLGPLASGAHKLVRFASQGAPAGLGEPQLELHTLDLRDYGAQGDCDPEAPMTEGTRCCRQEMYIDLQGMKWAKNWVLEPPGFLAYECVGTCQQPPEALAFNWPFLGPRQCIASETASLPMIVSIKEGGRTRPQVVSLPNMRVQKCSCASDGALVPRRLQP

[4] = target: Calmodulin-1 (Homo sapiens) (UniProt P0DP23); assay: CALM1 binders on microarrays, EGTA buffer, profiling panel, biochemical, small-molecule microarray, Cy5-labelled CALM1 (AID 1111); conditions: Cy5-CALM1 binding fluorescence, higher = more signal;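 also: labelled calmodulin applied in Tris saline Tween buffer holding calcium plus EGTA and DTT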
[5] = target: Calmodulin-1 (Homo sapiens) (UniProt P0DP23); assay: calcium-bound CALM1 binders on microarrays, profiling panel, artefact control for SMM control-protein annotation, biochemical, small-molecule microarray, Cy5-labelled CALM1, plus calcium (AID 1112); conditions: Cy5-CALM1 binding fluorescence, higher = more signal;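 also: score merges spot fluorescence with signal to noise from triplicate slides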
[6] = small-molecule microarray binders of probe aWnt5a, primary screen, biochemical, biotinylated probe, 635/667 nm fluorescence (AID 1113); conditions: higher = more signal;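 also: score merges 667 nm fluorescence intensity with signal-to-noise per printed feature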
[7] = small-molecule microarray binders of probe aShh, primary screen, biochemical, biotinylated probe, 635/667 nm fluorescence (AID 1114); conditions: higher = more signal;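 also: probe is biotin-labelled aShh protein from a stem cell growth factor screen; measures binding of labelled protein to compounds printed on the slide; score merges feature fluorescence at 667 nm with signal-to-noise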
[8] = small-molecule microarray binders of probe aNog, primary screen, biochemical, biotinylated probe, 635/667 nm fluorescence (AID 1115); conditions: higher = more signal;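 also: probe is biotinylated aNog protein used at 0.15 µg/mL for 1 h at 4 C; z-score combines 667 nm fluorescence of each spot with its signal to noise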
[9] = target: Torsin-1A-interacting protein 1 (Homo sapiens) (UniProt Q5JTV8); assay: LAP1 binders from COS7 cell lysate, primary screen, small-molecule microarray, 635/667 nm fluorescence (AID 1116); conditions: COS7-hLAP1 lysate binding, 635 nm fluorescence, higher = more signal
Chain of Torsin-1A-interacting protein 1 (Homo sapiens) (Q5JTV8 whole entry, looked up): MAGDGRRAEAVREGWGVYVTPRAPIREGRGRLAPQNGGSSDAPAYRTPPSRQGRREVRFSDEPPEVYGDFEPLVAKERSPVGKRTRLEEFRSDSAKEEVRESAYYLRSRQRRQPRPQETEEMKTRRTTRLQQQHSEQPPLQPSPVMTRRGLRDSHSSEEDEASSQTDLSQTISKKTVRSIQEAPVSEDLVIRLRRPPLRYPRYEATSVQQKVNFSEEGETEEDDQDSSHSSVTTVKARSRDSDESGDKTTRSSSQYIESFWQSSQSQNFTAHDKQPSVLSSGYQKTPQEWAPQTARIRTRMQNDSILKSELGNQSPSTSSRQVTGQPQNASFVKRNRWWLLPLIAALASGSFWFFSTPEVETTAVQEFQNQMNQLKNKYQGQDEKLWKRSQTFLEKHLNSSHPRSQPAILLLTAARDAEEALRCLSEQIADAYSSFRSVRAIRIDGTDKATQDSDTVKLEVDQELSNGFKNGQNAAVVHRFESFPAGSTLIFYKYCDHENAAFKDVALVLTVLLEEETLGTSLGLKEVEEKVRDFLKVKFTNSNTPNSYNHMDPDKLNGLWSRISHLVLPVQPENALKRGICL

[10] = target: Alpha-bungarotoxin (Bungarus multicinctus) (UniProt P60615); assay: alpha-bungarotoxin binders on microarray, profiling panel, artefact control for SMM control protein annotation, biochemical, small-molecule microarray, Alexa647 label, 635/667 nm fluorescence (AID 1117); conditions: alpha-BTX-A647 binding fluorescence, higher = more signal
Chain of Alpha-bungarotoxin (Bungarus multicinctus) (P60615 whole entry, looked up): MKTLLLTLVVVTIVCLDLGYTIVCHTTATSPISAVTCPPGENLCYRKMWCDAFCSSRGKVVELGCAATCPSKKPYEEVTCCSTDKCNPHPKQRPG

Albumin (Bos taurus) = Albumin (Bos taurus) (UniProt P02769); assay: bovine serum albumin binders on microarray, profiling panel, artefact control for SMM control protein annotation, biochemical, small-molecule microarray, Alexa647 label, 635/667 nm fluorescence (AID 1118); conditions: BSA-A647 binding, fluorescence 635 nm, higher = more signal;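 also: score merges 667 nm emission intensity and signal-to-noise per printed compound spot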
Chain of Albumin (Bos taurus) (P02769 whole entry, looked up): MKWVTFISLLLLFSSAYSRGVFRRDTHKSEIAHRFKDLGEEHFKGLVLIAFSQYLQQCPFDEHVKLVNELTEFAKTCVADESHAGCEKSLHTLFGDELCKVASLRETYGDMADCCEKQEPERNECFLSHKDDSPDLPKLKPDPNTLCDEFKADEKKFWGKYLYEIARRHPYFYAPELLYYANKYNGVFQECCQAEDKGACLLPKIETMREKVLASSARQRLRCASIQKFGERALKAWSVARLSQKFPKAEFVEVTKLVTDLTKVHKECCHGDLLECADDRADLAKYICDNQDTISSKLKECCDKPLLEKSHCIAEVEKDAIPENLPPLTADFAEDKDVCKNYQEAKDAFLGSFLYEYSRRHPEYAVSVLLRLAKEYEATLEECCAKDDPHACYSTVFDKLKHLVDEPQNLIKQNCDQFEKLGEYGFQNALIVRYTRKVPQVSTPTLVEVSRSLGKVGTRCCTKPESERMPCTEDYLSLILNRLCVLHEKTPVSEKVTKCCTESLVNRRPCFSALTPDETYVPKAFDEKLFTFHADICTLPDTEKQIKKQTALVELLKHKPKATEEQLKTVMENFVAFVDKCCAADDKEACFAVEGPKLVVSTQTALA

[11] = small-molecule microarray binders of probe aXIP, primary screen, biochemical, NeuroSMM set, 635/667 nm fluorescence (AID 1119); conditions: higher = more signal, called active from +8 up or from −8 down;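 also: probe is the protein aXip251-270 applied at 1 µg/mL to compound-printed slides; binding of probe to printed compounds measured as 667 nm fluorescence plus signal to noise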
[12] = small-molecule binders of probe aNOTCH3, primary screen, biochemical, small-molecule microarray, 635/667 nm fluorescence (AID 1120); conditions: higher = more signal;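 also: probe is a biotin-tagged antibody raised against NOTCH3 rather than NOTCH3 protein; score merges spot fluorescence near 667 nm with spot signal to noise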
[13] = small-molecule binders of probe aNOTCH2, primary screen, biochemical, small-molecule microarray, 635/667 nm fluorescence (AID 1121); conditions: higher = more signal;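 also: score merges feature fluorescence read at 667 nm with its signal to noise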
[14] = target: Carbonic anhydrase 2 (Homo sapiens) (UniProt P00918); assay: CAII small-molecule binders, profiling panel, biochemical, small-molecule microarray, Alexa647-labelled CAII (AID 1122); conditions: CAII-A647 binding fluorescence, higher = more signal
[15] = COS7 lysate on small-molecule microarray, probe aHis, 635 nm (AID 1123); conditions: COS7 cell lysate, fluorescence, higher = more signal;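 also: z-score combines 667nm fluorescence intensity with signal-to-noise per printed compound spot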
[16] = compound binding in COS7 lysate, probe aLAP1, primary screen, cell lysate, small-molecule microarray (AID 1124); conditions: probe aLAP1, fluorescence, higher = more signal;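 also: lysate comes from COS7 cells expressing LAP1 and is applied at 0.3 µg/mL; score merges spot fluorescence near 667 nm with signal-to-noise over triplicate slides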
Sam68 (KHDRBS1) = assay: Sam68 small-molecule binders, primary screen, biochemical, small-molecule microarray, 635 nm fluorescence (AID 1125); conditions: small-molecule microarray binding, higher = more signal;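 also: score merges 667 nm channel intensity with signal to noise over triplicate slides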
[17] = tested on: Chordin-like protein 2 (CHRDL2); assay: CHRDL2 small-molecule binders, primary screen, biochemical, small-molecule microarray, 635 nm fluorescence (AID 1126); conditions: small-molecule microarray binding, fluorescence 635 nm; higher = more signal;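 also: printed compound slides probed with Chrdl2 protein at 4 µg/mL for 1 h at 4 C; score merges 667 nm emission intensity with signal to noise over three replicate slides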
[18] = target: Concanavalin-A (Canavalia ensiformis) (UniProt P02866); assay: ConA small-molecule binders, primary screen, artefact control for SMM control protein annotation, biochemical, small-molecule microarray, Alexa647 label, 635 nm (AID 1127); conditions: ConA-A647 binding fluorescence, higher = more signal;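 also: z combines 667 nm emission intensity with signal-to-noise across three replicate slides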
Chain of Concanavalin-A (Canavalia ensiformis) (P02866 whole entry, looked up): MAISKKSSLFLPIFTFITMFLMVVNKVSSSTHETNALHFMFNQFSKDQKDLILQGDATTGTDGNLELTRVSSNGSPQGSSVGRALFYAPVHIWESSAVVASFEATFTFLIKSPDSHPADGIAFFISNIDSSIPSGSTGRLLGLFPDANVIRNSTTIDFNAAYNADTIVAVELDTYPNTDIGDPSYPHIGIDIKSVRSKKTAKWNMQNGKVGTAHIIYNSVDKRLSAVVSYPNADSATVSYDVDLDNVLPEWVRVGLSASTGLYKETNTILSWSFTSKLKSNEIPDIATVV

Compound	composite z-score [1]	z-score [2]	composite z-score [3]	composite z-score [4]	composite z-score [5]	composite z-score [6]	composite z-score [7]	composite z-score [8]	composite z-score [9]	composite z-score [10]	composite z-score (Albumin (Bos taurus))	composite Z-score [11]	composite z-score [12]	composite z-score [13]	composite z-score [14]	composite z-score [15]	composite z-score [16]	composite z-score (Sam68 (KHDRBS1))	composite z-score [17]	composite z-score [18]
CCC(CC)C(O)C1C=CC2C(=O)N(c3ccccc3)C(=O)C2N1Nc1ccccc1F (stereo not given)	1.2	-0.171	-0.527	0.189	0.25	0.612	-0.214	0.53	0.447	1.39	0.86	0.204 (inactive)	0.188	0.001	0.604	1.83	0.261	0.865	0.118	0.949
COC(=O)[C@@]1(Cc2ccccc2)[C@H]2c3cc(C(=O)N(C)C)n(CCO)c3C[C@H]2CN1C(=O)c1ccccc1	0.56	-0.766	0.145	2.07	1.27	0.0511	0.0005	0.623	0.952	0.723	1.04	0.335 (inactive)	0.0259	0.19	0.958	3.13	0.877	1.24	-1.44	1.2
O=C(NC1CC1)[C@@H]1c2ccccc2C(=O)N(Cc2ccc(OC(F)(F)F)cc2)[C@H]1c1ccc(CO)cc1	1.13	-1.06	0.108	0.168	1.06	-0.0758	-0.0735	-0.399	-0.436	-0.258	0.22	0.061 (inactive)	-0.1	-0.0974	0.642	1.41	-0.169	0.932	-0.584	-0.037
O=C(NC1CC1)[C@@H]1c2ccccc2C(=O)N(CC23CC4CC(CC(C4)C2)C3)[C@H]1c1ccc(CO)cc1	1.36	-1.22	1.13	0.609	-0.657	-0.096	-0.138	-0.541	0.755	0.428	0.654	-0.0662 (inactive)	0.183	-0.0495	0.388	2.18	0.99	1.31	1.16	1.16
CCOC(=O)C1=C[C@@H](C(C)(C)C)N(S(=O)(=O)c2ccc(C)cc2)[C@H]1c1ccc(C#N)cc1	1.41	-2.04	0.282	1.37	0.226	0.055	-0.154	0.618	0.918	1.09	0.684	-0.795 (inactive)	0.0935	0.0655	0.632	2.72	0.969	1.31	0.582	1.09
Cc1ccc(S[C@]2(C(=O)NCC(F)(F)F)CC(=O)N(Cc3ccccc3C(F)(F)F)[C@@H]2c2ccc(CO)cc2)cc1	-0.654	0.169	-1.32	-0.39	0.0313	-0.199	-0.253	0.526	0.0216	-0.693	-0.0912	0.0348 (inactive)	-0.233	-0.0861	0.653	1.24	1.26	-0.556	-1.45	-0.87
Cc1ccc(S[C@]2(C(=O)NCCCN(C)C)CC(=O)N(Cc3ccccc3C(F)(F)F)[C@@H]2c2ccc(CO)cc2I)cc1	0.545	-2.37	-1.17	-0.252	0.236	0.264	-0.403	1.27	0.28	-0.0365	0.374	-0.755 (inactive)	-0.422	0.337	0.792	1.36	1.83	0.492	-0.532	0.0055
CC1=C([C@H](O)CCc2ccccc2)[C@H](CO)n2c(=O)n(-c3ccccc3)c(=O)n2C1	-0.679	-0.508	0.209	-0.524	-0.604	-0.0685	-0.169	-0.0438	-0.395	-0.105	-0.348	0.51 (inactive)	-0.187	-0.199	-0.3	-0.35	-0.603	-0.308	0.443	-0.0316
O=C1[C@H]2C=C(I)[C@H](C[C@@H]2OCCCCCCO)[C@@]12CO2	-1.14	-2.67	0.687	-1.08	-1	-0.152	-0.0362	-0.422	-0.144	0.621	0.683	0.047 (inactive)	0.0876	-0.112	0.751	-0.298	-0.16	-0.747	1.24	-1.05
C[N+](C)(C)CCCCNC(=O)[C@H]1C[C@H]2C(=O)N[C@@H](Cc3ccccc3)C(=O)N2[C@H]1c1cccc(OCCO)c1	-0.365	-0.741	1.34	-1.14	-1.7	-0.0495	0.151	-0.456	1.17	-0.245	-1.43	0.466 (inactive)	0.0401	-0.1	0.542	1.71	1.3	0.669	1.5	1.1
[N-]=[N+]=Nc1ccccc1C[C@]1(C(=O)N2CCOCC2)N=C(c2ccc(OCCCO)cc2)O[C@H]1c1ccccc1N=[N+]=[N-]	1.29	-2.23	1.22	1.5	-0.388	0.145	0.275	-0.626	1.9	1.84	0.832	0.317 (inactive)	0.472	-0.14	0.648	3.09	0.654	1.28	0.86	1.15
